Measured values taken from PubChem BioAssay AID1460 (National Center for Advancing Translational Sciences (NCATS), 2008).
Hit rate of the full screen: of about 270,000 compounds, about 5,800 (2.1%) were called active. A call without a number means that no potency is given here. Another 16% or so got no clear call; they are omitted. Calls follow the shape of the dose curve; as a rule, active = well fitted inhibition curve with a large enough effect; inconclusive = small, poorly fitted or top-dose-only effect; inactive = flat fitted curve, though single readings scatter. The full list was thinned out, with actives kept by preference.
Also: nearly all actives have a fitted effect of over 55% in size.
Potency is read from the fitted curve at half-maximal effect.

What follows are molecules tested against Microtubule-associated protein tau (Homo sapiens) (UniProt P10636) (assay: qHTS for Inhibitors of Tau Fibril Formation, Thioflavin T Binding). Conditions: recombinant tau K18 P301L (four-repeat tau fragment), heparin-induced fibrillization, ThT fluorescence; series mostly up to 57.4 µM.
Microtubule-associated protein tau (Homo sapiens), sequence (P10636 561-689 P618L limits assumed): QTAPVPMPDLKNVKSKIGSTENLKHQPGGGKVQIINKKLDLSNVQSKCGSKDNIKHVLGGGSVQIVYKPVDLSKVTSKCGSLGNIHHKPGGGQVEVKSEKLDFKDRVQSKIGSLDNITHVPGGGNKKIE
Outline: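 Heparin-induced (20 uM) aggregation of recombinant human K18 P301L tau, 15 uM unlabeled with 0.24 uM labeled, pH 7 acetate buffer, 6 hr at 37 C with compound. Fibrils quantified by 30 uM ThT fluorescence after 1 hr ambient incubation.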
For `CC1=C(C(=O)Nc2ccccc2)SCCO1`, the Potency was “inactive”. In the case of `CCOC(=O)C(O)(c1ccc(NC(=O)c2ccco2)c(OC)c1)C(F)(F)F` (centres undefined), the Potency is reported as “inactive”. In the case of `C=CCSSCC=C`, the Potency is reported as “inactive”. For `Cc1nn(Cc2ccccc2Cl)c(Cl)c1C(=O)OC(C(=O)NC(N)=O)C(C)C` (centres undefined), the Potency was “inactive”. For `CCN(CC)c1ccc([N+](=O)[O-])c2cccnc12`, the Potency was 11.2 µM (active). `C1CC[C@H]([C@@]23C[C@H](C[C@H]4CCCN[C@H]42)[C@@H]2CCCCN2C3)NC1` was tested, and the Potency was “inactive”. For `Cc1nnc(NC(=O)c2cccn(Cc3cccc(F)c3)c2=O)s1`, the Potency was “inactive”. `COc1cc(OC)cc(C2(C#N)CCN(C)CC2)c1` was tested, and the Potency was “inactive”. For `N#Cc1c(Cl)c(Cl)c(Cl)c(C#N)c1Cl`, the Potency was 2.24 µM (active). With `COc1cccc(-c2nc3ccc(N4CCN(C)CC4)cc3[nH]2)c1` the Potency was “inactive”. For `Cn1c(O)c(C=Nc2ccc3c(c2)CCC3)c(=O)n(C)c1=O`, the Potency was “inactive”. `c1ccc(C2NCc3ccccc3-n3cccc32)cc1` (centres undefined) was tested, and the Potency was “inactive”. With `C=CCN1CCC23c4c5ccc(O)c4O[C@H]2C(=O)CC[C@@]3(O)C1C5` (some centres undefined) the Potency was “inactive”. In the case of `CCN1CC2C3CCC(C)(O3)C2C1` (centres undefined), the Potency is reported as “inactive”. With `C[C@@]12CCC3C(CC[C@@H]4CC(O)CC[C@@]34C)C1CCC2O` (some centres undefined) the Potency was “inactive”. In the case of `CCCCC(=O)N/N=C/c1c(O)n(CC)c(=S)n(CC)c1=O`, the Potency is reported as “inactive”. In the case of `O=C(c1cc2nc(-c3ccccc3)cc(-c3ccccc3)n2n1)N1CCC2(CC1)OCCO2`, the Potency is reported as “inactive”. For `CC1=CC(=Cc2sc3ccccc3[n+]2C)C=C(C)O1`, the Potency was 15.8 µM (active). `N[C@H](C(=O)O)c1cc(=O)[nH]o1` was tested, and the Potency was “inactive”. In the case of `Cc1ccc(-n2c(/C=C/c3cccc(C(F)(F)F)c3)nc3ccccc3c2=O)cc1`, the Potency is reported as “inactive”. `Cc1ccc(Cn2nnnc2CN2CCC(n3nnc4ccccc43)CC2)cc1` was tested, and the Potency was “inactive”. In the case of `CC(C)(C)c1ccc(CN2C(=O)CN=C(c3ccccc3)c3ccccc32)cc1`, the Potency is reported as “inactive”. With `CCC1(C)CC(CCNCc2ccc(N(C)C)cc2)(c2ccc(F)cc2)CCO1` (centres undefined) the Potency was “inactive”. For `Cc1ccc(NC(=O)N(Cc2ccc3c(c2)OCO3)C2CCN(Cc3ccccc3)CC2)cc1F`, the Potency was “inactive”.
